# Source: the supplement of paper PMC8728848
# Only a selection was taken, and the strongest signals are over-represented in it overall.
# B1: LSectin (Mus musculus), Q8BNX1 (protein)
# chain: MNTGEYNKLGSAIEEVSRGQLGRWECYKQRLFFLVLALLVATVLWALILSTLLSSASSKLRVLLSHQDLLRTNASEQKMTLSSLKDDIGACRNCCSVTKAQLQTTLAEFKDIQAKLMEQESILKELQERVTQDLAKASRDRENIRSELFQALEAVKRQNSSCEQCPPSWLPFQGSCYYFSETQATWDTAQSYCGGQGAHLVIVRGLNEQGFLSQHTRGRGYWLGLRAVRHLNKIQGYRWVDGASLNFSHWNSGEPNDSRGHEDCIMMLHSGLWNDAPCTNERDGWICEKRSSCY
# Experiments:
# Test in all cases: glycan array binding signal (z-score within array); higher = stronger binding
# Settings in all cases: glycan notation: IUPAC condensed, linker removed
# [1] = target: Fuc(a1-2)Gal(b1-3)GlcNAc(b1-2)Man(a1-3)[Fuc(a1-2)Gal(b1-3)GlcNAc(b1-2)Man(a1-6)]Man(b1-4)GlcNAc(b1-4)GlcNAc
# How it was run: (§1)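 The Consortium for Functional Glycomics database supplied 3228 glycan arrays, of which those lacking an available protein sequence were dropped. The binding signal, a within-array Z-score, was averaged across arrays of the same protein sequence and across linkers. Negative scores can be read as non-binding.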
# [2] = target: Fuc(a1-2)Gal(b1-3)GlcNAc(b1-3)[Fuc(a1-3)[Gal(b1-4)]GlcNAc(b1-6)]Gal(b1-4)Glc
# How it was run: as §1
# [3] = target: Fuc(a1-2)Gal(b1-3)GlcNAc(b1-3)[Gal(b1-4)GlcNAc(b1-6)]Gal(b1-4)Glc
# How it was run: as §1
# Fuc(a1-2)[Gal(a1-3)]Gal = target: Fuc(a1-2)[Gal(a1-3)]Gal
# How it was run: as §1
# [4] = target: Fuc(a1-2)[Gal(a1-3)]Gal(b1-4)[Fuc(a1-3)]Glc
# How it was run: as §1
# [5] = target: Fuc(a1-2)[GalNAc(a1-3)]Gal(b1-4)GlcNAc
# How it was run: as §1
# [6] = target: Fuc(a1-2)[GalNAc(a1-3)]Gal(b1-4)GlcNAc(b1-3)Gal(b1-4)GlcNAc
# How it was run: as §1
# [7] = target: Fuc(a1-3)[Gal(b1-4)]GlcNAc(b1-2)Man(a1-3)[Fuc(a1-3)[Gal(b1-4)]GlcNAc(b1-2)Man(a1-6)]Man(b1-4)GlcNAc(b1-4)GlcNAc
# How it was run: as §1
# [8] = target: Gal(a1-4)Gal(b1-4)GlcNAc(b1-2)Man(a1-3)[Gal(a1-4)Gal(b1-4)GlcNAc(b1-2)Man(a1-6)]Man(b1-4)GlcNAc(b1-4)GlcNAc
# How it was run: as §1
# Gal(b1-3)GlcNAc = target: Gal(b1-3)GlcNAc
# How it was run: as §1
# [9] = target: Gal(b1-3)GlcNAc(b1-3)Gal(b1-3)GlcNAc
# How it was run: as §1
# [10] = target: Gal(b1-3)GlcNAc(b1-3)Gal(b1-4)GlcNAc
# How it was run: as §1
# [11] = target: Gal(b1-3)[Fuc(a1-4)]GlcNAc(b1-3)Gal(b1-3)[Fuc(a1-4)]GlcNAc
# How it was run: as §1
# [12] = target: Gal(b1-4)GlcNAc(b1-2)Man(a1-6)[GlcNAc(b1-2)Man(a1-3)]Man(b1-4)GlcNAc(b1-4)GlcNAc
# How it was run: as §1
# [13] = target: Gal(b1-4)GlcNAc(b1-3)[Gal(b1-4)GlcNAc(b1-6)]GalNAc
# How it was run: as §1
# Gal6S(b1-3)GlcNAc = target: Gal6S(b1-3)GlcNAc
# How it was run: as §1
# [14] = target: GalNAc(a1-3)GalNAc(a1-3)Gal(a1-4)Gal(b1-4)GlcNAc
# How it was run: as §1
# Glc(b1-4)Glc = target: Glc(b1-4)Glc
# How it was run: as §1
# GlcA(b1-3)Gal = target: GlcA(b1-3)Gal
# How it was run: as §1
# [15] = target: GlcNAc(a1-3)Gal(b1-4)GlcNAc
# How it was run: as §1
# [16] = target: GlcNAc(b1-2)Man(a1-3)[GlcNAc(b1-2)Man(a1-6)]Man(b1-4)GlcNAc(b1-4)GlcNAc
# How it was run: as §1
# [17] = target: GlcNAc(b1-2)Man(a1-3)[GlcNAc(b1-2)Man(a1-6)]Man(b1-4)GlcNAc(b1-4)[Fuc(a1-6)]GlcNAc
# How it was run: as §1
# [18] = target: GlcNAc(b1-2)Man(a1-3)[GlcNAc(b1-4)][GlcNAc(b1-2)Man(a1-6)]Man(b1-4)GlcNAc(b1-4)GlcNAc
# How it was run: as §1
# [19] = target: GlcNAc(b1-2)[GlcNAc(b1-6)]Man(a1-6)[GlcNAc(b1-2)Man(a1-3)]Man(b1-4)GlcNAc(b1-4)GlcNAc
# How it was run: as §1
# [20] = target: GlcNAc(b1-2)[GlcNAc(b1-6)]Man(a1-6)[GlcNAc(b1-2)Man(a1-3)][GlcNAc(b1-4)]Man(b1-4)GlcNAc(b1-4)GlcNAc
# How it was run: as §1
# GlcNAc(b1-3)Gal = target: GlcNAc(b1-3)Gal
# How it was run: as §1
# GlcNAc3Prop(b1-4)GlcNAc = target: GlcNAc3Prop(b1-4)GlcNAc
# How it was run: as §1
# [21] = target: Man(a1-3)[Man(a1-6)]Man(a1-6)[Man(a1-3)]Man(b1-4)GlcNAc(b1-4)GlcNAc
# How it was run: as §1
# Neu5Ac(a2-3)Gal = target: Neu5Ac(a2-3)Gal
# How it was run: as §1
# [22] = target: Neu5Ac(a2-3)Gal(b1-4)[Fuc(a1-3)]GlcNAc(b1-3)GalNAc
# How it was run: as §1
# [23] = target: Neu5Ac(a2-3)Gal(b1-4)[Fuc(a1-3)]GlcNAc(b1-6)[Neu5Ac(a2-3)Gal(b1-3)]GalNAc
# How it was run: as §1
# Neu5Ac(a2-6)Gal = target: Neu5Ac(a2-6)Gal
# How it was run: as §1
# [24] = target: Neu5Ac(a2-6)Gal(b1-3)GlcNAc(b1-3)[Gal(b1-4)GlcNAc(b1-6)]Gal(b1-4)Glc
# How it was run: as §1
# [25] = target: Neu5Ac(a2-6)Gal(b1-4)GlcNAc(b1-2)Man(a1-6)[GlcNAc(b1-2)Man(a1-3)]Man(b1-4)GlcNAc(b1-4)GlcNAc
# How it was run: as §1
# [26] = target: Neu5Ac(a2-6)Gal(b1-4)GlcNAc(b1-3)Gal(b1-4)GlcNAc(b1-3)Gal(b1-4)GlcNAc
# How it was run: as §1
# [27] = target: Neu5Ac(a2-6)GalNAc(b1-4)GlcNAc
# How it was run: as §1
# [28] = target: Neu5Ac(a2-6)GlcNAc(b1-4)GlcNAc
# How it was run: as §1
# [29] = target: Neu5Ac(a2-8)Neu5Ac(a2-3)Gal(b1-4)Glc
# How it was run: as §1
# [30] = target: Neu5Ac9Ac(a2-6)Gal(b1-4)GlcNAc
# How it was run: as §1
# [31] = target: Neu5Gc(a2-3)Gal(b1-4)GlcNAc
# How it was run: as §1
binder,measurement,setting,value
B1,glycan array binding signal (z-score),[1],-0.18
same,glycan array binding signal (z-score),[2],-0.187
same,glycan array binding signal (z-score),[3],-0.188
same,glycan array binding signal (z-score),Fuc(a1-2)[Gal(a1-3)]Gal,-0.145
same,glycan array binding signal (z-score),[4],-0.124
same,glycan array binding signal (z-score),[5],-0.176
same,glycan array binding signal (z-score),[6],-0.185
same,glycan array binding signal (z-score),[7],-0.158
same,glycan array binding signal (z-score),[8],-0.18
same,glycan array binding signal (z-score),Gal(b1-3)GlcNAc,-0.132
same,glycan array binding signal (z-score),[9],-0.18
same,glycan array binding signal (z-score),[10],-0.175
same,glycan array binding signal (z-score),[11],-0.172
same,glycan array binding signal (z-score),[12],4.08
same,glycan array binding signal (z-score),[13],-0.192
same,glycan array binding signal (z-score),Gal6S(b1-3)GlcNAc,-0.188
same,glycan array binding signal (z-score),[14],-0.19
same,glycan array binding signal (z-score),Glc(b1-4)Glc,-0.17
same,glycan array binding signal (z-score),GlcA(b1-3)Gal,-0.169
same,glycan array binding signal (z-score),[15],-0.14
same,glycan array binding signal (z-score),[16],6.38
same,glycan array binding signal (z-score),[17],5.47
same,glycan array binding signal (z-score),[18],7.84
same,glycan array binding signal (z-score),[19],4.99
same,glycan array binding signal (z-score),[20],7.22
same,glycan array binding signal (z-score),GlcNAc(b1-3)Gal,-0.164
same,glycan array binding signal (z-score),GlcNAc3Prop(b1-4)GlcNAc,-0.168
same,glycan array binding signal (z-score),[21],-0.172
same,glycan array binding signal (z-score),Neu5Ac(a2-3)Gal,-0.148
same,glycan array binding signal (z-score),[22],-0.154
same,glycan array binding signal (z-score),[23],-0.181
same,glycan array binding signal (z-score),Neu5Ac(a2-6)Gal,-0.118
same,glycan array binding signal (z-score),[24],-0.187
same,glycan array binding signal (z-score),[25],4.19
same,glycan array binding signal (z-score),[26],-0.182
same,glycan array binding signal (z-score),[27],3.69
same,glycan array binding signal (z-score),[28],-0.18
same,glycan array binding signal (z-score),[29],-0.158
same,glycan array binding signal (z-score),[30],-0.16
same,glycan array binding signal (z-score),[31],-0.156
